# Measurements published in PubChem BioAssay (Tox21).
# Values joined by “and” are separate entries in the source; they are usually repeats but may differ in a detail not shown here. Equal values may be shown once. Unmarked numbers belong to inactive results. Inconclusive results are not listed. A call without a number means that no potency is given here. Active and inactive are the calls of the source. Unless noted, calls follow the shape of the dose curve; as a rule, active = well fitted curve in the direction sought with a large enough effect in the repeat runs; inconclusive = weak or mixed curves; inactive = no such curve, though single readings can be large; an effect the other way counts as inactive or inconclusive.
# Experiments:
# [1] = qHTS assay to test for compound auto fluorescence at 535 nm (green) in HEK293 cells (AID 720680)
# [2] = qHTS assay to test for compound auto fluorescence at 460 nm (blue) in HEK293 cell free culture (AID 720681)
# How it was run: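 Test compounds were pinned into cell-free culture medium (DMEM with 10% FBS) and fluorescence was read directly at Ex/Em 405/460 nm. Signals were expressed as fluorescence equivalents of triamterene, with DMSO vehicle as control.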
# [3] = qHTS assay to test for compound auto fluorescence at 535 nm (green) in HEK293 cell free culture (AID 720682)
# How it was run: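 Compounds were pin-transferred into cell-free DMEM with 10% FBS, and green fluorescence was read at excitation 485 nm and emission 535 nm. Intensities were expressed as fluorescein-equivalent values.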
# [4] = qHTS assay to test for compound auto fluorescence at 590 nm (red) in HEK293 cell free culture (AID 720683)
# How it was run: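 Tox21 10K library compounds were pinned into cell-free DMEM with 10% FBS and fluorescence was read at excitation 540 nm. Activity is expressed as Rose Bengal sodium equivalency.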
# [5] = qHTS assay to test for compound auto fluorescence at 590 nm (red) in HepG2 cell free culture (AID 720684)
# How it was run: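 Red fluorescence (540 nm excitation, 590 nm emission) was measured after compound transfer into cell-free MEM supplemented with 10% FBS. Values are equivalencies against Rose Bengal sodium.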
# [6] = qHTS assay to test for compound auto fluorescence at 460 nm (blue) in HepG2 cell free culture (AID 720685)
# How it was run: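 Compound (23 nL) or DMSO pinned into cell-free MEM with 10% FBS; blue fluorescence read at 405/460 nm excitation/emission, expressed as auto-fluorescence equivalency to triamterene.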
# [7] = qHTS assay to test for compound auto fluorescence at 535 nm (green) in HepG2 cell free culture (AID 720686)
# [8] = qHTS assay to test for compound auto fluorescence at 460 nm (blue) in HepG2 cells (AID 720687)
# How it was run: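 Cells (2,000/well in MEM with 10% FBS) attached overnight at 37 C, then were exposed to compound or DMSO for 1 hr at 37 C, 5% CO2. Fluorescence read at Ex/Em 405/460 nm, expressed as triamterene-equivalent signal.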
# [9] = molecular target: Glucocorticoid receptor (Homo sapiens) (UniProt P04150); assay: qHTS assay to identify small molecule agonists of the glucocorticoid receptor (GR) signaling pathway (AID 720691; active = well fitted activation curve with a large enough effect in the signal ratio in the repeat runs, not every such curve was filed as active; the % refers to the signal ratio)
# How it was run: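 Agonist mode in a HeLa line carrying a GRE-controlled beta-lactamase reporter. Compounds act for 18 h at 37 C before a 2 h room-temperature FRET substrate step and fluorescence reading.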
# [10] = molecular target: Glucocorticoid receptor (Homo sapiens) (UniProt P04150); assay: qHTS assay to identify small molecule antagonists of the glucocorticoid receptor (GR) signaling pathway (AID 720692; active = well fitted inhibition curve with a large enough effect in the signal ratio in the repeat runs, not every such curve was filed as active; the % refers to the signal ratio)
# How it was run: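 Cells plated, rested 4 h at 37 C/5% CO2; compounds in DMSO pin-transferred; dexamethasone added to 5 nM final; 18 h at 37 C; B/G FRET substrate added, 2 h room temperature; fluorescence measured.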
# [11] = qHTS assay to identify small molecule antagonists of the glucocorticoid receptor (GR) signaling pathway - cell viability counter screen (AID 720693); also: nearly all actives have a fitted effect of over 55% in size
# [12] = qHTS assay for identifying genotoxic compounds that show differential cytotoxicity against isogenic chicken DT40 cell lines with known DNA damage response pathways - wild type cell line (AID 743012); also: nearly all actives have a fitted effect of over 60% in size; also: potency is read from the fitted curve at half-maximal effect
# How it was run: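 Cells (DT40 wild type, 300/well) are treated with DMSO-dissolved compounds after a ~0.5 h pre-incubation and kept 40 h at 37 C/5% CO2. Viability is then measured by CellTiter-Glo luminescence following 30 min at room temperature.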
# [13] = qHTS assay for identifying genotoxic compounds that show differential cytotoxicity against isogenic chicken DT40 cell lines with known DNA damage response pathways - Rev3 mutant cell line (AID 743014); also: nearly all actives have a fitted effect of over 55% in size; also: potency is read from the fitted curve at half-maximal effect
# [14] = qHTS assay for identifying genotoxic compounds that show differential cytotoxicity against isogenic chicken DT40 cell lines with known DNA damage response pathways - Rad54/Ku70 mutant cell line (AID 743015); also: nearly all actives have a fitted effect of over 60% in size; also: potency is read from the fitted curve at half-maximal effect
# [15] = qHTS assay to identify small molecule antagonists of the androgen receptor (AR) signaling pathway - cell viability counter screen (AID 743033; also: nearly all actives have a fitted effect of over 45% in size; also: potency is read from the fitted curve at half-maximal effect)
# [16] = qHTS assay to identify small molecule antagonists of the androgen receptor (AR) signaling pathway using the MDA cell line - cell viability counter screen (AID 743041; also: nearly all actives have a fitted effect of over 45% in size)
# How it was run: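 MDA-kb2 AR-luc human breast carcinoma cells (MMTV-luciferase, AR/GR responsive) were treated with compounds plus R1881 agonist for 16 h at 37 °C. Viability was read as CellTiter-Fluor fluorescence in the same wells as the reporter assay.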
# [17] = qHTS assay to identify small molecule antagonists of the thyroid receptor (TR) signaling pathway - cell viability counter screen (AID 743064); also: nearly all actives have a fitted effect of over 50% in size; also: potency is read from the fitted curve at half-maximal effect
# How it was run: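 In-well cytotoxicity read by CellTiter-Fluor (30 min, 37 C) following 23.5 h exposure of GH3 cells bearing a TRE-luciferase sensor. Compounds were added alongside 1 nM (final) T3 to drive TR transactivation.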
# [18] = molecular target: Androgen receptor (Homo sapiens) (UniProt P10275); assay: qHTS assay to identify small molecule antagonists of the androgen receptor (AR) signaling pathway (AID 743035; active = well fitted inhibition curve with a large enough effect in the signal ratio in the repeat runs, not every such curve was filed as active; the % refers to the signal ratio)
# How it was run: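 Antagonism is scored as loss of R1881-driven beta-lactamase reporter expression in HEK293 cells carrying the reporter under a UAS element, after 16 h co-treatment at 37C and a 2 h room-temperature FRET substrate read.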
# [19] = molecular target: Androgen receptor (Homo sapiens) (UniProt P10275); assay: qHTS assay to identify small molecule agonists of the androgen receptor (AR) signaling pathway using the MDA cell line (AID 743040; also: nearly all actives have a fitted effect of over 20% in size)
# How it was run: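 MDA-kb2 breast carcinoma cells stably carrying an MMTV-driven luciferase reporter (AR- and GR-responsive) were seeded and held 5 h at 37C, 0% CO2, then exposed to compounds in DMSO for 16 h. Luminescence was read 30 min after ONE-Glo addition.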
# Androgen receptor (Homo sapiens), sequence (P10275 whole entry, looked up): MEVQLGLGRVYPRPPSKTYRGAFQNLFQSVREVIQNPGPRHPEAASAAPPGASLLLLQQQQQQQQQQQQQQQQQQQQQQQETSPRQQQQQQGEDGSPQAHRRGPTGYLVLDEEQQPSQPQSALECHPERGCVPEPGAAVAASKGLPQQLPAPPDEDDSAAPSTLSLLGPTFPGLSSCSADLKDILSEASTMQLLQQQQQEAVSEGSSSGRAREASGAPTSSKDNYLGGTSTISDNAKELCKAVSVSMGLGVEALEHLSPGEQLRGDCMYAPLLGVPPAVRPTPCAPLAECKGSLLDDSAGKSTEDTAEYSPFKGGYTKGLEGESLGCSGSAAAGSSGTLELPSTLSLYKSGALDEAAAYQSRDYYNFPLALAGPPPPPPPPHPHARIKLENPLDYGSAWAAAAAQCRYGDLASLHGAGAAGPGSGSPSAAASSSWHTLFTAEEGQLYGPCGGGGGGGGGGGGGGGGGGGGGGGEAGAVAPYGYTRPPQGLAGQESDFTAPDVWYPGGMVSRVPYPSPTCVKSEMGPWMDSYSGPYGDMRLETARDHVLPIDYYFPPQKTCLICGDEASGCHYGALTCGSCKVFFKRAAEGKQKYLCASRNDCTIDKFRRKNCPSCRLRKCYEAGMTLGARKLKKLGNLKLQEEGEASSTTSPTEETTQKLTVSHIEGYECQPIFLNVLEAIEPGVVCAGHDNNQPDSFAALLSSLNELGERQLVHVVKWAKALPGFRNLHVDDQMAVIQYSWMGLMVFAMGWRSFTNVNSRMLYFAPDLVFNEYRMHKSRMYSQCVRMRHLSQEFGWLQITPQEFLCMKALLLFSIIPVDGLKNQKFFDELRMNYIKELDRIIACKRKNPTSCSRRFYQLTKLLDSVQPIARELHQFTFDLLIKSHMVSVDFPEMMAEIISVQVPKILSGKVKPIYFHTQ
# Glucocorticoid receptor (Homo sapiens), sequence (P04150 whole entry, looked up): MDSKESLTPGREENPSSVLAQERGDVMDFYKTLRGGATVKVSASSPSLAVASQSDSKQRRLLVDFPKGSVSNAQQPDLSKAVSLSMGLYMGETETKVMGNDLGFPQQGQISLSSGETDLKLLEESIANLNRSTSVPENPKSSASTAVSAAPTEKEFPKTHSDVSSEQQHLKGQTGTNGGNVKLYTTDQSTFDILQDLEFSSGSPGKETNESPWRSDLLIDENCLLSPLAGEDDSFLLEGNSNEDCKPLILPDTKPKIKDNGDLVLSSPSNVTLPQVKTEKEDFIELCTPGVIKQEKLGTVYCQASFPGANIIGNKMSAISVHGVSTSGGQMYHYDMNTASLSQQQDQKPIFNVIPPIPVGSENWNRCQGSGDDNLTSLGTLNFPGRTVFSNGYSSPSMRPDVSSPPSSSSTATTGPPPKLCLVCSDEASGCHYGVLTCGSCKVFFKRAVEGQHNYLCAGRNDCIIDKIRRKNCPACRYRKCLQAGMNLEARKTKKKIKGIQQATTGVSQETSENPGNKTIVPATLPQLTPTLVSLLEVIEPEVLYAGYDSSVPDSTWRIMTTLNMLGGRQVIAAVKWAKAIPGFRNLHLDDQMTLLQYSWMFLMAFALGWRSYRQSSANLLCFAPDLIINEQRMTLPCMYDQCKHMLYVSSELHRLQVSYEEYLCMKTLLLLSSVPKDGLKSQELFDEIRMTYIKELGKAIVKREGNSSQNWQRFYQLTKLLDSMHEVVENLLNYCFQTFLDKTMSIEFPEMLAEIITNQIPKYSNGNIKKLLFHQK
compound,measurement,setting,value
CO[Si](C)(OC)OC,outcome,[1],inactive
same,Potency,[2],inactive
same,outcome,[3],inactive
same,outcome,[4],inactive
same,outcome,[5],inactive
same,Potency,[6],inactive
same,outcome,[7],inactive
same,Potency,[8],inactive
same,Potency,[9],inactive
same,Potency,[10],inactive
same,Potency,[11],inactive
same,Potency,[12],inactive
same,Potency,[13],inactive
same,Potency,[14],inactive
same,Potency,[15],inactive
same,Potency,[16],inactive
same,Potency,[17],inactive
CCc1cccc(N(C)C(N)=Nc2cccc3ccccc23)c1,outcome,[1],inactive
same,Potency,[2],inactive
same,outcome,[3],inactive
same,outcome,[4],inactive
same,outcome,[5],inactive
same,Potency,[6],inactive
same,outcome,[7],inactive
same,Potency,[8],inactive
same,Potency,[9],inactive
same,Potency,[10],inactive
same,Potency,[11],inactive
same,Potency,[12],5.96 µM (active)
same,Potency,[13],11.9 µM (active)
same,Potency,[14],11.9 µM (active)
same,Potency,[15],inactive
same,Potency,[18],inactive
same,Potency,[17],18.8 µM (active)
Oc1ccc(Nc2ccccc2)cc1,outcome,[1],inactive
same,Potency,[2],inactive
same,outcome,[3],inactive
same,outcome,[4],inactive
same,outcome,[5],inactive
same,Potency,[6],inactive
same,outcome,[7],inactive
same,Potency,[8],inactive
same,Potency,[9],inactive
same,Potency,[10],inactive
same,Potency,[11],inactive
same,Potency,[12],5.45 µM (active)
same,Potency,[13],6.11 µM (active)
same,Potency,[14],6.86 µM (active)
same,Potency,[15],inactive
same,Potency,[19],inactive
same,Potency,[16],inactive
same,Potency,[17],54.5 µM (active)
Cc1oncc1C(=O)Nc1ccc(C(F)(F)F)cc1,outcome,[1],inactive
same,Potency,[2],inactive
same,outcome,[3],inactive
same,outcome,[4],inactive
same,outcome,[5],inactive
same,Potency,[6],inactive
same,outcome,[7],inactive
same,Potency,[8],inactive
same,Potency,[9],inactive
same,Potency,[10],inactive
same,Potency,[11],inactive
same,Potency,[12],7.7 µM (active)
same,Potency,[13],804 nM (active) and 3.44 µM (active)
same,Potency,[14],2.27 µM (active) and 4.86 µM (active)
same,Potency,[15],54.9 µM (active)
same,Potency,[16],inactive
O=C(O)c1ccc(CO)o1,outcome,[1],inactive
same,Potency,[2],inactive
same,outcome,[3],inactive
same,outcome,[4],inactive
same,outcome,[5],inactive
same,Potency,[6],inactive
same,outcome,[7],inactive
same,Potency,[8],inactive
same,Potency,[9],inactive
same,Potency,[10],inactive
same,Potency,[11],inactive
same,Potency,[12],inactive
same,Potency,[13],inactive
same,Potency,[14],inactive
same,Potency,[15],inactive
same,Potency,[16],inactive
CCCCCC=CCC=CCCCCCCCC(=O)OCC,outcome,[1],inactive
same,Potency,[2],inactive
same,outcome,[3],inactive
same,outcome,[4],inactive
same,outcome,[5],inactive
same,Potency,[6],inactive
same,outcome,[7],inactive
same,Potency,[8],inactive
same,Potency,[9],inactive
same,Potency,[10],inactive
same,Potency,[11],inactive
same,Potency,[12],inactive
same,Potency,[13],inactive
same,Potency,[14],inactive
same,Potency,[15],inactive
same,Potency,[16],inactive
same,Potency,[17],inactive
CC(CCc1ccc2c(c1)OCO2)NN (stereo not drawn),outcome,[1],inactive
same,Potency,[2],inactive
same,outcome,[3],inactive
same,outcome,[4],inactive
same,outcome,[5],inactive
same,Potency,[6],inactive
same,outcome,[7],inactive
same,Potency,[8],inactive
same,Potency,[9],inactive
same,Potency,[10],inactive
same,Potency,[11],inactive
same,Potency,[12],inactive
same,Potency,[13],inactive
same,Potency,[14],inactive
same,Potency,[15],inactive
same,Potency,[16],inactive
same,Potency,[17],inactive
CN1C(=O)CC(C)(c2ccccc2)C1=O (stereo not drawn),outcome,[1],inactive
same,Potency,[2],inactive
same,outcome,[3],inactive
same,outcome,[4],inactive
same,outcome,[5],inactive
same,Potency,[6],inactive
same,outcome,[7],inactive
same,Potency,[8],inactive
same,Potency,[9],inactive
same,Potency,[10],inactive
same,Potency,[11],inactive
same,Potency,[12],inactive
same,Potency,[13],inactive
same,Potency,[14],inactive
same,Potency,[15],inactive
same,Potency,[16],inactive
same,Potency,[17],inactive
CNCCCC1c2ccccc2C=Cc2ccccc21,"fluorescence, % of fluorescein",[1],0.0057% [at 18.6 µM]
same,"fluorescence, % of fluorescent control",[2],0.01% [at 18.6 µM]
same,activity change,[3],0.0344% [at 18.6 µM]
same,"fluorescence, % of fluorescent control",[4],-0.009% [at 18.6 µM]
same,"fluorescence, % of Rose Bengal",[5],0.549% [at 18.6 µM]
same,"fluorescence, % of fluorescent control",[6],-0.0014% [at 18.6 µM]
same,"fluorescence, % of fluorescein control",[7],-0.0217% [at 18.6 µM]
same,"fluorescence, % of fluorescent control",[8],-0.121% [at 18.6 µM]
same,Potency,[9],inactive
same,Potency,[10],inactive
same,Potency,[11],inactive
same,Potency,[12],4.52 µM (active)
same,Potency,[13],12.7 µM (active)
same,Potency,[14],11.4 µM (active)
same,Potency,[15],inactive
same,Potency,[16],inactive
same,Potency,[17],4.52 µM (active)
CC#N,outcome,[1],inactive
same,Potency,[2],inactive
same,outcome,[3],inactive
same,outcome,[4],inactive
same,outcome,[5],inactive
same,Potency,[6],inactive
same,outcome,[7],inactive
same,Potency,[8],inactive
same,Potency,[9],inactive
same,Potency,[10],inactive
same,Potency,[11],inactive
same,Potency,[12],inactive
same,Potency,[13],inactive
same,Potency,[14],inactive
same,Potency,[15],inactive
same,Potency,[16],inactive
same,Potency,[17],inactive
CC(=O)Nc1ccc(N)cc1,outcome,[1],inactive
same,Potency,[2],inactive
same,outcome,[3],inactive
same,outcome,[4],inactive
same,outcome,[5],inactive
same,Potency,[6],inactive
same,outcome,[7],inactive
same,Potency,[8],inactive
same,Potency,[9],inactive
same,Potency,[10],inactive
same,Potency,[11],inactive
same,Potency,[12],inactive
same,Potency,[13],inactive
same,Potency,[14],inactive
same,Potency,[15],inactive
same,Potency,[18],inactive
same,Potency,[16],inactive
CCCCC(CC)C(=O)OCCOCCOCCOCCOC(=O)C(CC)CCCC (stereo not drawn),outcome,[1],inactive
same,Potency,[2],inactive
same,outcome,[3],inactive
same,outcome,[4],inactive
same,outcome,[5],inactive
same,Potency,[6],inactive
same,outcome,[7],inactive
same,Potency,[8],inactive
same,Potency,[9],inactive
same,Potency,[10],inactive
same,Potency,[11],inactive
same,Potency,[12],27.3 µM (active)
same,Potency,[13],43.3 µM (active)
same,Potency,[14],30.6 µM (active)
same,Potency,[15],inactive
same,Potency,[16],inactive
same,Potency,[17],inactive
O=C(N/N=C/c1ccc([N+](=O)[O-])o1)c1ccc(O)cc1,"fluorescence, % of fluorescein",[1],0.0272% [at 18.6 µM]
same,"fluorescence, % of fluorescent control",[2],-0.307% [at 18.6 µM]
same,activity change,[3],0.0091% [at 18.6 µM]
same,"fluorescence, % of fluorescent control",[4],-0.537% [at 18.6 µM]
same,"fluorescence, % of Rose Bengal",[5],-0.154% [at 18.6 µM]
same,"fluorescence, % of fluorescent control",[6],-0.18% [at 18.6 µM]
same,"fluorescence, % of fluorescein control",[7],-0.0078% [at 18.6 µM]
same,"fluorescence, % of fluorescent control",[8],-0.0309% [at 18.6 µM]
same,Potency,[9],inactive
same,Potency,[10],inactive
same,Potency,[11],inactive
same,Potency,[12],4.52 µM (active)
same,Potency,[13],4.03 µM (active)
same,Potency,[14],4.52 µM (active)
same,Potency,[15],inactive
same,Potency,[19],inactive
same,Potency,[17],inactive
C=CC(=C)CCCC(C)(C)OC(C)=O,outcome,[1],inactive
same,Potency,[2],inactive
same,outcome,[3],inactive
same,outcome,[4],inactive
same,outcome,[5],inactive
same,Potency,[6],inactive
same,outcome,[7],inactive
same,Potency,[8],inactive
same,Potency,[9],inactive
same,Potency,[10],inactive
same,Potency,[11],inactive
same,Potency,[12],inactive
same,Potency,[13],inactive
same,Potency,[14],inactive
same,Potency,[15],inactive
same,Potency,[18],inactive
same,Potency,[16],inactive
same,Potency,[17],inactive
